Measured values from PubChem BioAssay (NCATS).
Results filed as inconclusive are left out. Activity calls are given as the source filed them. Unless noted, the call rests on the fitted dose curve; in most records, active means well fitted curve in the direction sought with a large enough effect; inconclusive means small, poorly fitted or top-dose-only effect, or another doubt; inactive means no such curve, though single readings can be large; an effect the other way counts as inactive or inconclusive.

Assays:
[1] = target: Lysosomal acid glucosylceramidase (Homo sapiens) (UniProt P04062); test: Glucocerebrosidase-p2 (AID 348; in the data active means potency below about 10 µM; further: potency means the concentration at half of the fitted maximal effect); conditions: purified GBA, blue fluorogenic substrate, 40 min
Summary of the method: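 Normal human glucocerebrosidase (0.2 nM) with blue fluorogenic substrate (80 uM final) in citrate/phosphate pH 5.9 with 10mM sodium taurocholate, 0.01% tween-20; 40 min RT, NaOH/glycine stop; fluorescence Ex 365/Em 440; AC50 from a titration from 0.6 nM upwards.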

[2] = AP1 Signaling Pathway (AID 357; active means well fitted curve in either direction with a large enough effect, not every such curve was filed as active;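 further: ME-180 reporter cells stimulated with EGF at its EC50 level; on the % scale 0 is the no-effect control and ±100 the full control effect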); conditions: ME-180 AP-1-bla reporter, EGF-induced, beta-lactamase ratio, 5 h; at 7.69 µM (top of the series) unless noted
Summary of the method: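 In this screen, ME-180 cells in Opti-MEM with 0.5% dialyzed FBS received EC50 EGF and compound titrations for 5 h. AP-1 reporter beta-lactamase was detected via CCF4 ratio, giving AC50 for positive and negative modulators.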

[3] = target: Cytochrome P450 1A2 (Homo sapiens) (UniProt P05177); test: p450-cyp1a2 (AID 410; calls by dose curve; further: potency means the concentration at half of the fitted maximal effect); conditions: recombinant CYP1A2, luciferin-ME demethylation, luminescence; series mostly up to 57 µM
Summary of the method: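 20nM CYP1A2, 100uM Luciferin-ME (=Km), 100mM KPO4; cpd 10 min RT; +NADPH regen, 60 min RT; stop/detect 20 min; luminescence. Normalized to furafylline 57 uM = full inhibition.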

[4] = target: Glucocorticoid receptor (Homo sapiens) (UniProt P04150); test: GR-GFP Redistribution (AID 450;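 active means compounds whose dose series gives a full or clear partial fitted curve of increased nuclear translocation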; further: potency means the concentration at half of the fitted maximal effect); conditions: U2OS GR-GFP nuclear translocation, laser cytometry, 2 h
[5] = target: Glucocorticoid receptor (Homo sapiens) (UniProt P04150); test: GR-EFC Redistribution (AID 451; calls by dose curve; further: potency means the concentration at half of the fitted maximal effect); conditions: CHO-K1 GR-EFC translocation, beta-gal luminescence, 2 h
Summary of the method: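 CHO-K1 cells expressing nuclear EA and GR-ED fragments of b-gal; compounds titrated up to 46 uM final, 2 h at 37 C. GR nuclear translocation read as complemented b-gal luminescence after 1 h RT detection.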

[6] = target: Mitogen-activated protein kinase 10 (Mus musculus) (UniProt Q61831); test: JNK3 AlphaScreen Assay (AID 530; active means well fitted curve in either direction with a large enough effect, not every such curve was filed as active;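 further: kinase came from lysate of stimulated human HepG2 cells; signal reports phosphorylation of biotinylated GST-cJun 1-79 at Ser73 with 10 µM ATP; on the % scale 0 is the no-effect control and ±100 the full control effect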); conditions: JNK3 lysate, c-Jun phosphorylation; series mostly up to 57.1 µM
Summary of the method: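 HepG2 lysate (IL-1b/TNFa pre-activated) + biotin-GST-cJun 1-79 + anti-pSer73 cJun; cpd titration, 15 min RT; ATP 10 uM start; Tris pH 7.6, MgCl2, DTT, vanadate; beads in EDTA buffer; AlphaScreen.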

[7] = target: Cytochrome P450 3A4 (Homo sapiens) (UniProt P08684); test: qHTS Assay for Inhibitors and Substrates of Cytochrome P450 3A4 (AID 884); conditions: recombinant CYP3A4, Luciferin-PPXE luminescence; series mostly up to 57.1 µM; further: nearly all actives have a fitted effect of over 50% in size; further: potency means the concentration at half of the fitted maximal effect
Summary of the method: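 Luminescent readout of luciferin produced by CYP3A4 (20 nM) dealkylation of Luciferin-PPXE, 25 uM (its KM). NADPH-driven reaction ran 60 min at RT after 10 min compound preincubation; data scaled to 57 uM ketoconazole as 100% inhibition.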

[8] = target: Cytochrome P450 3A4 (Homo sapiens) (UniProt P08684); test: qHTS Assay for Activators of Cytochrome P450 3A4 (AID 885); conditions: recombinant CYP3A4, Luciferin-PPXE luminescence, 60 min; series mostly up to 57.1 µM; further: nearly all actives have a fitted effect of over 65% in size
Summary of the method: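 Using 20nM recombinant human CYP3A4 in potassium phosphate (200mM), substrate Luciferin-PPXE at 25uM, luminescent luciferin detection followed a 60-min RT NADPH reaction; data scaled to 57 uM ketoconazole.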

[9] = target: Cytochrome P450 2C19 (Homo sapiens) (UniProt P33261); test: qHTS Assay for Inhibitors and Substrates of Cytochrome P450 2C19 (AID 899); conditions: recombinant CYP2C19, luciferin-H EGE luminescence; series mostly up to 57.1 µM; further: potency means the concentration at half of the fitted maximal effect; nearly all actives have a fitted effect of over 60% in size
Summary of the method: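 Signal comes from luciferase acting on luciferin released by CYP2C19-mediated hydroxylation of Luciferin-H EGE, 10uM (KM). Assay mix: 5nM enzyme, 50mM KPO4; 60 min at 37C with NADPH regeneration. Data normalized against 57uM ketoconazole.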

[10] = qHTS Assay for Lipid Storage Modulators (AID 1519; calls by dose curve); conditions: Drosophila S3 cells, BODIPY lipid droplet/cell ratio, laser cytometry, cells loaded with oleic acid; for activity change, negative = inhibition: at 57.5 µM (top of the series)
Summary of the method: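 Cells seeded at 5,000 per well were treated with compounds over a concentration series and loaded with oleic acid (400 uM, as added). Lipid droplet fluorescence (488 nm excitation, 500-530 nm channel) was read by laser-scanning cytometry and normalized to 20 uM Triacsin C.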

[11] = target: Dual specificity protein kinase CLK4 (Homo sapiens) (UniProt Q9HAZ1); test: qHTS Assay for Inhibitors of CDC-like Kinase 4 (Kinase-Glo Assay) (AID 1770); conditions: recombinant Clk4, Kinase-Glo ATP depletion luminescence; series mostly up to 66.7 µM; further: nearly all actives have a fitted effect of over 65% in size; further: potency means the concentration at half of the fitted maximal effect
Summary of the method: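 Readout: Kinase-Glo luminescence from ATP left after a 4.5 h room-temperature reaction of 25 nM Clk4 with 100 uM RS peptide and 1 uM ATP (final). Buffer: 25 mM Tris pH 7.5, 10 mM MgCl2.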

[12] = target: Dual specificity protein kinase CLK4 (Homo sapiens) (UniProt Q9HAZ1); test: qHTS Assay for Inhibitors of CDC-like Kinase 4 (ADP-Glo Assay) (AID 1771); conditions: recombinant CLK4, ADP-Glo luminescence; series mostly up to 80 µM; further: nearly all actives have a fitted effect of over 70% in size; further: potency means the concentration at half of the fitted maximal effect
Summary of the method: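 25 nM Clk4, 100 uM RS peptide, 1 uM ATP (final); 2 mM MgCl2, 0.5 mM EGTA, 2.5 mM DTT, 0.01% Triton X-100; 1 hr RT. ADP-Glo readout: ATP depletion 45 min, conversion/luciferase 30 min, luminescence.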

[13] = target: Dual specificity protein kinase CLK4 (Homo sapiens) (UniProt Q9HAZ1); test: qHTS Assay for Inhibitors of CDC-like Kinase 4 (ADP-FP Assay) (AID 1795); conditions: Transcreener ADP fluorescence polarization; series mostly up to 50 µM; further: nearly all actives have a fitted effect of over 60% in size; further: potency means the concentration at half of the fitted maximal effect
Summary of the method: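 FP readout: Orange Transcreener ADP2 tracer (4 nM) plus ADP antibody, read after 30 min at room temperature. Kinase step: 6.25 nM Clk4, 100 uM RS peptide, 1 uM ATP, pH 7.5, 1 h.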

[14] = target: Ubiquitin carboxyl-terminal hydrolase 1 (Homo sapiens) (UniProt O94782); test: Inhibitors of USP1/UAF1: Pilot qHTS (AID 504865); conditions: purified USP1/UAF1, Ub-rhodamine cleavage fluorescence; series mostly up to 54.9 µM;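 further: rhodamine fluorescence freed from ubiquitin-rhodamine substrate followed over time; top concentration of the series differs between compounds; on the % scale 0 is the no-effect control and ±100 the full control effect; nearly all actives have a fitted effect of over 35% in size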
Summary of the method: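 1nM USP1/UAF1 + cpd, 15 min RT; start w/ Ub-Rho 150nM final; kinetic FL 480/540 nm, 6 reads q60 s. Buffer 50mM HEPES pH 7.8, 0.5mM EDTA, 1mM TCEP, 0.01% Tween-20, 0.1 mg/ml BSA.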

[15] = Primary qHTS for small molecule stabilizers of the endoplasmic reticulum resident proteome: Secreted ER Calcium Modulated Protein (SERCaMP) assay (AID 1508630); conditions: SH-SY5Y GLuc-SERCaMP (Gaussia luciferase released on ER calcium loss) secretion, thapsigargin, luminescence; series mostly up to 38.4 µM; further: on the % scale 0 is the no-effect control and ±100 the full control effect
Summary of the method: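 The SH-SY5Y reporter protocol was run at 3 concentrations up to 38.3 uM (primary) or 11 concentrations (follow-up): 16 h compound, 100 nM thapsigargin for 4 h, then extracellular luciferase luminescence.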

[16] = target: 3',5'-cyclic-AMP phosphodiesterase 4B (Homo sapiens) (UniProt Q07343); test: qHTS Assay for Inhibitors of PDE-IV (AID 607; active means well fitted activation curve with a large enough effect in the main read-out, with a control signal flat, not every such curve was filed as active; further: % of control where 0% means no effect); conditions: HEK293 ACTOne CNG channel cells, membrane potential fluorescence; series mostly up to 22.9 µM
Summary of the method: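 Live HEK293 cells with a modified cyclic nucleotide-gated (CNG) channel report intracellular cAMP via membrane-potential dye fluorescence (ex 535/em 590 nm). Endogenous PDE-IV was targeted. Compounds were tested at up to 22.9 uM final; RO 20-1724 100 uM served as control.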

[17] = NFAT Signaling Pathway (AID 444; active means well fitted curve in either direction with a large enough effect, not every such curve was filed as active;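 further: carbachol stimulus at about its EC50 of 1 µM final; on the % scale 0 is the no-effect control and ±100 the full control effect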); conditions: Jurkat NFAT-bla M1, carbachol, beta-lactamase ratio, 5 h; at 7.69 µM (top of the series) unless noted
Summary of the method: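 Jurkat cells with NFAT-driven β-lactamase reporter and co-expressed M1 receptor, stimulated with carbachol (final 1 uM, ~EC50), compound titration, 5 h at 37 °C. CCF4 loaded 1 h at RT; 460/530 nm ratio gave %activity and AC50.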

[18] = Stat Signaling Pathway (AID 446; active means well fitted curve in either direction with a large enough effect, not every such curve was filed as active); conditions: ME-180 (cervical carcinoma) SIE beta-lactamase reporter, IL-6 stimulated, 5 h; at 7.69 µM (top of the series) unless noted
Summary of the method: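 Overnight-plated ME-180 cells bearing a STAT Inducible Element beta-lactamase reporter; 5 h co-exposure to compound and 40 pM IL-6; values normalized to 300 pM IL-6 and 125 nM JAK inhibitor controls.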

[19] = measured here: cell count channel max response
[20] = measured here: lipid channel max response

Chain of 3',5'-cyclic-AMP phosphodiesterase 4B (Homo sapiens) (Q07343 whole entry, looked up): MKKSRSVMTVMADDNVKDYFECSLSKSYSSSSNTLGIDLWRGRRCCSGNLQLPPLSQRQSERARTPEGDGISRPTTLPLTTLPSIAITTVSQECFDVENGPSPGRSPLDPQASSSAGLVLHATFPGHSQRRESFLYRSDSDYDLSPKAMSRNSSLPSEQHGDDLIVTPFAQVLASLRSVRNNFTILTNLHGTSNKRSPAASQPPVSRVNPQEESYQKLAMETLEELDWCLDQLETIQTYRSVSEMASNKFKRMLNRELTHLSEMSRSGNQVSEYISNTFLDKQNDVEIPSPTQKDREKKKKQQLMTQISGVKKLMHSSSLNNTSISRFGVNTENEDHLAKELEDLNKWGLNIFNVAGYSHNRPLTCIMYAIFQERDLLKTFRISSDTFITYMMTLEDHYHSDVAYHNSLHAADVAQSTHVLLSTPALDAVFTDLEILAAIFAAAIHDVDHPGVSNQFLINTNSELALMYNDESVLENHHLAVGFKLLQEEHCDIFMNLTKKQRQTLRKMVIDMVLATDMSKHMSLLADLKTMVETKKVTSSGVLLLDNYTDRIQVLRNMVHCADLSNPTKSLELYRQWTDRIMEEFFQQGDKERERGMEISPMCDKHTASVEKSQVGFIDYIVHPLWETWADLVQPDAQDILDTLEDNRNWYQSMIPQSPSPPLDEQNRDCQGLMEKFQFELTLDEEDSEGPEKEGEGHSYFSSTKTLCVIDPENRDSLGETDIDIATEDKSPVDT
Chain of Dual specificity protein kinase CLK4 (Homo sapiens) (Q9HAZ1 whole entry, looked up): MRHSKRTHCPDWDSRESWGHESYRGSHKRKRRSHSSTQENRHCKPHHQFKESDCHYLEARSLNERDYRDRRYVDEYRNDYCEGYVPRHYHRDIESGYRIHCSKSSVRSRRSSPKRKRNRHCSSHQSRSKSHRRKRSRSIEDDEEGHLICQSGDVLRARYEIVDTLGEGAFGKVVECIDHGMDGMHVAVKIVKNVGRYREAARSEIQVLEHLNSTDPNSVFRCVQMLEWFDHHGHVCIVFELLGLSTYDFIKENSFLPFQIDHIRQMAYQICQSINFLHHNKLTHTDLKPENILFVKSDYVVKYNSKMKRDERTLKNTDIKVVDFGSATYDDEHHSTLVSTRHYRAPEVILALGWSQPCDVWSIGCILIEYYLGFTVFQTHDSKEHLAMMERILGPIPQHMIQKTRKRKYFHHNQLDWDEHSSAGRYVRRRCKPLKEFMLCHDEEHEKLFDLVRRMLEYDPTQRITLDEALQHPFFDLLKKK
Chain of Cytochrome P450 3A4 (Homo sapiens) (P08684 whole entry, looked up): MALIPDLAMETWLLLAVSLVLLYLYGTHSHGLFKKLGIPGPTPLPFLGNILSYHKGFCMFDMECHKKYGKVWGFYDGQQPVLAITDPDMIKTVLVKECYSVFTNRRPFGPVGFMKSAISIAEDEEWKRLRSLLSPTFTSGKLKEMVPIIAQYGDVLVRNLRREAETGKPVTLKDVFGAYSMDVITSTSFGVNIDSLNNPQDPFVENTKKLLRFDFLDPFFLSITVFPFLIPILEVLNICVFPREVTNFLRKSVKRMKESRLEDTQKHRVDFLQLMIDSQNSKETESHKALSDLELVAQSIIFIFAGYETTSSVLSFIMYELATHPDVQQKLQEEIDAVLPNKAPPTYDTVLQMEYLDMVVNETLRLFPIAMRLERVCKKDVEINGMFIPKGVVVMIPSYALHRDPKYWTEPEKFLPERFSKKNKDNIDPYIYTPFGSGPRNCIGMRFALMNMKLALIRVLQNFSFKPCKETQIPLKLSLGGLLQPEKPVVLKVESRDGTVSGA
Chain of Lysosomal acid glucosylceramidase (Homo sapiens) (P04062 whole entry, looked up): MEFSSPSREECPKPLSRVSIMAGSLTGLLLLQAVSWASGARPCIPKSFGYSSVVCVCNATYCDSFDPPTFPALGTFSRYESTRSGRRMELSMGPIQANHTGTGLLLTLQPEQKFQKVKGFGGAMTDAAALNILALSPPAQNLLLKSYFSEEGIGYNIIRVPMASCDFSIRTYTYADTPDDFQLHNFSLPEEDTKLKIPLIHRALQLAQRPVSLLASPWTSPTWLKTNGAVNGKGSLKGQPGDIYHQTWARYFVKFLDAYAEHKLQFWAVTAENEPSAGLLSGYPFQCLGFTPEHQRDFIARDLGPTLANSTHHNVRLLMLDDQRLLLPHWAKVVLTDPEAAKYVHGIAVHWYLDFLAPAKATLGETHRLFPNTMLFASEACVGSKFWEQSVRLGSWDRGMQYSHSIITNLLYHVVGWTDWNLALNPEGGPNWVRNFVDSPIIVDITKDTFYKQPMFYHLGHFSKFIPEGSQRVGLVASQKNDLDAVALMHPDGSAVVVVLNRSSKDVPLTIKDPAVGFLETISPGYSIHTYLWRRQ
Chain of Ubiquitin carboxyl-terminal hydrolase 1 (Homo sapiens) (O94782 whole entry, looked up): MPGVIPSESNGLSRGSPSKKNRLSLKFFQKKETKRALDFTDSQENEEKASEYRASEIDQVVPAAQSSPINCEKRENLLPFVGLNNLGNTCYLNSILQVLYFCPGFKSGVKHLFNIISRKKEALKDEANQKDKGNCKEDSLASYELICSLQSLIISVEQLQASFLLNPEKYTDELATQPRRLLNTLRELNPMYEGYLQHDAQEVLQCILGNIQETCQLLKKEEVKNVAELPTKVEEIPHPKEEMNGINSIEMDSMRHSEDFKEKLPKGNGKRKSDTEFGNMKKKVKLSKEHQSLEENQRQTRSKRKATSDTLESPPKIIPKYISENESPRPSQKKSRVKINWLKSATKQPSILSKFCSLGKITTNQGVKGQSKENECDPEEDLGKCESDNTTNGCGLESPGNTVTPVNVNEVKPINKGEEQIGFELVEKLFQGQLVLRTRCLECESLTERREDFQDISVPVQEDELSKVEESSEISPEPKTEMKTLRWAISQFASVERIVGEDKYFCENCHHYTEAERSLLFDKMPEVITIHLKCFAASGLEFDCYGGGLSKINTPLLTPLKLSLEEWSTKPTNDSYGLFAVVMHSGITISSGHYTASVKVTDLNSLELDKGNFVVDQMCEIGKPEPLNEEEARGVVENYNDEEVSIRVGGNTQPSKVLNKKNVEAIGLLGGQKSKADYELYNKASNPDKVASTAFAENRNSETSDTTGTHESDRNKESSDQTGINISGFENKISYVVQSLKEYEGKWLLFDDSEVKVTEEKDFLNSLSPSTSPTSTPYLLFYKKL
Chain of Cytochrome P450 1A2 (Homo sapiens) (P05177 whole entry, looked up): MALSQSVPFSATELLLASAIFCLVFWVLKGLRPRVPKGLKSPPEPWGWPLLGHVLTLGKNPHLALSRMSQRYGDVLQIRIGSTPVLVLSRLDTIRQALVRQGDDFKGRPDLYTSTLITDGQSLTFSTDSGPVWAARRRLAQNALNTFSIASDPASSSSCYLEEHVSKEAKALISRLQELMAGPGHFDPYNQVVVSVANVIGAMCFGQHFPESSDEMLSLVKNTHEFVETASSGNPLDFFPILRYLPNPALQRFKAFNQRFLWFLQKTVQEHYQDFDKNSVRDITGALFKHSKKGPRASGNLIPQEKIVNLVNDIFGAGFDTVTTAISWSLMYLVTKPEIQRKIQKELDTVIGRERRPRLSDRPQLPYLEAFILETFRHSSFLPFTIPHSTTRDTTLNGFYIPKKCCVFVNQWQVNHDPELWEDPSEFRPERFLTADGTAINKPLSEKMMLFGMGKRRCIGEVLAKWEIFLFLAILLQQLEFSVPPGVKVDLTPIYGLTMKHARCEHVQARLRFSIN
Chain of Glucocorticoid receptor (Homo sapiens) (P04150 whole entry, looked up, the tested form may be a part): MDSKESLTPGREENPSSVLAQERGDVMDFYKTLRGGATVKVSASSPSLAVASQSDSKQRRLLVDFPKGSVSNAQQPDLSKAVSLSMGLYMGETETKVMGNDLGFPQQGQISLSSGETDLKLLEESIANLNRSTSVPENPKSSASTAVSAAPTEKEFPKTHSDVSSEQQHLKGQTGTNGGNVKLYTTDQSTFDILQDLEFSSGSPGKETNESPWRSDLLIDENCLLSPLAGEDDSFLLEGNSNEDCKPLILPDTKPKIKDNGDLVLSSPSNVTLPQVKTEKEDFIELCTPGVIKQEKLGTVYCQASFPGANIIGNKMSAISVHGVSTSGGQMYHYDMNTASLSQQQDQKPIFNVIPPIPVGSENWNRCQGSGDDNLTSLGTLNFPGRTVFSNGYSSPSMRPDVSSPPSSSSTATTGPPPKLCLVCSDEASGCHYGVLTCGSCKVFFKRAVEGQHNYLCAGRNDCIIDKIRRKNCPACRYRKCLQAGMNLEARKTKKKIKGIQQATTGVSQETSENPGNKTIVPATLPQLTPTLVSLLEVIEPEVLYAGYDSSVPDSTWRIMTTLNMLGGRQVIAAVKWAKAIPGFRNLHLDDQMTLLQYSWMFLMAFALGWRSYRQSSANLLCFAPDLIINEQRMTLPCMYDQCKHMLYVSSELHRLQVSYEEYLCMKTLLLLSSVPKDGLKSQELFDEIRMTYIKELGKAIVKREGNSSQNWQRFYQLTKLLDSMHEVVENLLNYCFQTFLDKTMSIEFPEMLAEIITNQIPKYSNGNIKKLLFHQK
Chain of Cytochrome P450 2C19 (Homo sapiens) (P33261 whole entry, looked up): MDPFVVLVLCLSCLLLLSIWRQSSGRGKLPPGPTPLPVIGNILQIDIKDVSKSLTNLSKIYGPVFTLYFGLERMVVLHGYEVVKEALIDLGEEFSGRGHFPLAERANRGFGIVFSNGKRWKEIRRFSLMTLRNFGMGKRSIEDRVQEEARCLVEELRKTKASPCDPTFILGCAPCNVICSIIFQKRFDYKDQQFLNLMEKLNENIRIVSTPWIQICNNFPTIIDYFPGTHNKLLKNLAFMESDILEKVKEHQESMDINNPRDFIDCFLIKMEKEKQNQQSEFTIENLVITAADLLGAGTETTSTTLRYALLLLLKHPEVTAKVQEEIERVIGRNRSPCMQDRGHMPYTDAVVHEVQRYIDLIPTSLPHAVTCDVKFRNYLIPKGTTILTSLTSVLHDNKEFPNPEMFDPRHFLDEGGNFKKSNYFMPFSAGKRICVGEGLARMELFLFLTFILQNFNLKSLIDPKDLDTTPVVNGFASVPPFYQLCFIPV

SMILES | Potency [1] | activity change, negative = inhibition [2] | Potency [3] | Potency [4] | Potency [5] | outcome [6] | Potency [7] | Potency [8] | Potency [9] | activity change, negative = inhibition [10] | max response [10, 19] [%] | max response [10, 20] [%] | Potency [11] | Potency [12] | Potency [13] | Potency [14] | Potency [15] | Potency [16] | activity change, negative = inhibition [17] | activity, negative = inhibition [18]
Cc1ccccc1-c1cncnc1NCc1ccccc1 | > 11.4 µM (inactive) | -6.25% (inactive) | 12.6 µM (active) | > 46 µM (inactive) | > 46 µM (inactive) | inactive | 0.316 µM (active) | inactive | 2 µM (active) | 5.04% (inactive) | 7.66 | 10.6 | inactive | inactive | inactive | inactive | inactive | – | – | –
CN1CCN(c2ncc3nc(-c4ccc(Cl)cc4)c(=O)n(Cc4cccs4)c3n2)CC1 | > 11.4 µM (inactive) | 140% [activator] (active) | 10 µM (active) | > 9.22 µM (inactive) | > 46 µM (inactive) | – | inactive | – | – | 0.387% (inactive) | 19.7 | 16.2 | inactive | inactive | inactive | inactive | inactive | inactive | – | –
Cc1nc2cnc(N3CCOCC3)nc2n(Cc2ccc(F)cc2)c1=O | > 11.4 µM (inactive) | -3.91% (inactive) | – | > 9.22 µM (inactive) | > 46 µM (inactive) | inactive | – | – | – | 2.61% (inactive) | 13.7 | 15.9 | inactive | inactive | inactive | inactive | inactive | – | -17.2% (inactive) | 4.04% (inactive)
Cc1noc(C)c1-c1cc(NCCN2CCOCC2)ncn1 | > 11.4 µM (inactive) | 27.9% (inactive) | – | > 46 µM (inactive) | > 46 µM (inactive) | inactive | – | – | – | 6.08% (inactive) | 23.5 | 29.1 | 25.1 µM (active) | 22.4 µM (active) | inactive | inactive | inactive | inactive | 20.1% (inactive) | 0.606% (inactive)
COc1ccc(-n2c(=O)c(-c3cccs3)nc3cnc(N4CCOCC4)nc32)cc1 | > 11.4 µM (inactive) | 0.656% (inactive) | 12.6 µM (active) | > 9.22 µM (inactive) | > 46 µM (inactive) | inactive | – | inactive | – | 5.16% (inactive) | 28.1 | 27.2 | inactive | inactive | inactive | inactive | inactive | inactive | -15.7% (inactive) | –
Fc1ccc(Nc2ncncc2-c2ccccc2C(F)(F)F)cc1 | > 11.4 µM (inactive) | -13.5% (inactive) | 20 µM (active) | > 46 µM (inactive) | > 46 µM (inactive) | inactive | 0.398 µM (active) | inactive | 7.94 µM (active) | 3.62% (inactive) | 13 | 14.7 | inactive | inactive | inactive | inactive | inactive | – | – | 23.6% (inactive)
COc1cccc(Nc2ncc3nc(-c4ccccc4)c(=O)n(Cc4cccs4)c3n2)c1 | > 11.4 µM (inactive) | -7.2% (inactive) | – | > 9.22 µM (inactive) | > 46 µM (inactive) | inactive | – | – | – | 5.46% (inactive) | 20.3 | 24.9 | inactive | inactive | inactive | inactive | inactive | – | -11.8% (inactive) | 21.9% (inactive)
Cc1noc(C)c1-c1ccc2ncnc(Nc3ccc(F)cc3)c2c1 | > 11.4 µM (inactive) | -20.2% (inactive) | 3.98 µM (active) | > 46 µM (inactive) | > 46 µM (inactive) | inactive | – | inactive | – | 6.07% (inactive) | 23.8 | 29.1 | 4.47 µM (active) | 6.31 µM (active) | 3.16 µM (active) | inactive | inactive | inactive | – | -24.6% (inactive)
